Screening results: PubChem, several laboratories
Compounds with a hit are over-represented: about 4.5% of the library has one in this group of screens.
PfHsp90 set2: reduces growth (ATP signal) of yeast expressing P. falciparum Hsp90. inhibition, % at 9.4 µM. 310,000 tested, 0.32% active. S. cerevisiae expressing PfHsp90, BacTiter-Glo ATP, 48 h; yeast lacking PDR1 and PDR3 efflux regulators. AID 504621;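 active = every replicate shows inhibition above about 80%, whatever the replicate mean, limit read from the data; inconclusive = mean inhibition reaches the set limit but some replicate falls short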;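 also: 0% = DMSO neutral controls and 100% = 20 µM radicicol positive controls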
NALP3 yeast inh: blocks the NALP3 inflammasome reconstituted in yeast; Yeast reconstituted NLRP3/ASC/caspase-1, beta-gal luminescence, 24 h; inhibition, % at 10 µM; 330,000 tested, 0.39% active; AID 2825;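 active = inhibition of 50% or more; inactive = inhibition below 50%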;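 also: plate controls were induced DMSO wells for no effect and uninduced yeast grown without galactose for full effect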
tim23-1 inh: inhibits growth of tim23-1 mutant yeast; S. cerevisiae tim23-1 growth, BacTiter-Glo luminescence, 24 h; inhibition, % at 20 µM; 330,000 tested, 1.3% active; AID 463212;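 active = growth inhibition of the mutant yeast at or above 50%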;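 also: temperature-sensitive mutant grown at 25 °C; plate controls were DMSO-treated mutant yeast for no effect and medium wells lacking yeast for full effect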
TIM10 inh: TIM10 yeast growth inhibition | inhibition, % at 10 µM | S. cerevisiae TIM10 strain growth, BacTiter-Glo luminescence, 24 h | 330,000 tested, 1.4% active;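 active = inhibition of 40% or more at the single tested concentration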;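 also: wild-type TIM10 isogenic control strain grown at permissive 25 °C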
tim10-1 inh: tim10-1 yeast growth inhibition; S. cerevisiae tim10-1 ts strain growth, BacTiter-Glo, 24 h; inhibition, % at 20 µM; 330,000 tested, 2.2% active; AID 463190;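 active = inhibition of at least 40%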;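 also: mutant grown at 25 °C; 0% = DMSO wells with yeast and 100% = wells holding no yeast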
SKKanGAS inh: SKKanGAS growth inhibition; AID 1662; S. pyogenes SKKanGAS, kanamycin growth, BacTiter-Glo, 6 h; 300,000 tested, 1.3% active; inhibition, % at 7.5 µM;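 active = mean replicate score, as percent of positive control median, at least 50; inconclusive = mean below 50 but one replicate at or above 50; inactive = mean and every replicate below 50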;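 also: strain carries kanamycin resistance gene driven by streptokinase promoter and grows in 40 µg/ml kanamycin; loss of luminescence reflects streptokinase promoter inhibition or plain growth inhibition; 0% = median of DMSO wells and 100% = positive control at its reference dose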
tim10-1 conf: confirmation of tim10-1 mutant yeast growth inhibitors | shares compounds with tim10-1 inh | S. cerevisiae tim10-1 ts strain growth, BacTiter-Glo, 24 h | inhibition, % at 20 µM | 7,400 tested, 56% active;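 active = inhibition of yeast growth at or above a set limit in either of two repeat tests at 20 µM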;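 also: tim10-1 mutant grown at permissive 25 °C to find synthetic lethal compounds; 0% = DMSO yeast wells and 100% = medium wells without yeast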
Numbers without * were called inactive; ? = inconclusive; . = no result shown.

SMILES	PfHsp90 set2	NALP3 yeast inh	tim23-1 inh	TIM10 inh	tim10-1 inh	SKKanGAS inh	tim10-1 conf
C(=N\n1cnnc1)/c1cn(Cc2ccccc2)c2ccccc12	-15	18	27	25	49*	-7	-21
C/C(CC1CC(C)OC1=O)=N\NC(N)=S (centres undefined)	-8	-2	-1	8	3	-3	.
CCOC(=O)C1=CN(Cc2ccco2)S(=O)(=O)N(CC)C1c1ccccc1 (centres undefined)	1	.	47	-2	28	.	.
CC(C)OCCCn1c(SC(C)C(=O)NC2CC2)nc2ccccc2c1=O (centres undefined)	.	17	20	3	8	-2	.
COc1cc2c(cc1NC(=O)COC(=O)[C@@H](NC(=O)c1ccccc1F)C(C)C)oc1ccccc12	6	16	20	21	40*	21	20
CC(C)c1ccc2oc(-c3cc(N)ccc3O)nc2c1	-107	9	49	4	52*	-3	33*
COc1cc(OC)cc(C(=O)NCCOC23CC4CC(CC(C4)C2)C3)c1	4	-2	24	4	45*	-4	30
CCOC(=O)c1sc2ncnc(N3CCN(CC)CC3)c2c1C	-10	30	-3	-2	3	4	.
CC1(C)CN=c2s/c(=C\c3ccc(Cl)cc3)c(=O)n2C1	33	34	19	20	41*	1	27
CN(C)CCCN(C(=O)c1ccc(S(=O)(=O)N2CCc3ccccc3C2)cc1)c1nc2c(F)cc(F)cc2s1	-14	18	23	14	42*	8	35*
COc1ccc(C/C(=N\OC(C)=O)c2ccc(OC)cc2)cc1	-12	5	26	7	46*	3	45*
Nc1c(C(=O)NCCc2ccccc2)nnn1Cc1ccc(Br)cc1F	-18	-6	-9	2	9	-6	.
Cc1csc(=N)n1-c1ccc(Cl)cc1	-9	13	40	19	48*	8	23
COc1ccc(/C=N/NC(=O)CCn2c3ccccc3c3ccccc32)cc1O	0	14	43	33	45*	16	16
Cc1cccc(C)c1NC(=O)COn1nnc2ccc(C(F)(F)F)cc21	17	21	10	-14	17	-2	.
C(=N\Nc1nc2ccccc2s1)/c1ccco1	2	15	42	8	16	-18	.
Nc1ncnc2sc3c(c12)CCNC3	-7	10	-12	-1	12	-2	.
COc1cccc(C(=O)N(Cc2ccco2)c2c(N)n(Cc3ccccc3)c(=O)[nH]c2=O)c1	4	7	34	5	0	.	.
COc1cc(C(C#N)N2N=C(c3ccccc3)CC2c2ccccc2)ccc1O (centres undefined)	19	2	37	22	43*	5	19
Cc1c(C(=O)c2ccc(N(C)C)cc2)c2ccccn2c1CCC#N	-6	23	16	20	40*	11	12
COc1ccc(/C=N/NC(=O)c2nc(-c3ccccc3)cc(-c3ccccc3)n2)cc1	3	26	5	12	27	?	.
Cc1ccc(C(=O)O/N=C2\CCSc3ccc(C)cc32)cc1	.	-7	37	29	40*	13	33*
S=c1nc(C2CCCCC2)n(-c2ccccc2)[nH]1	-28	-20	30	34	44*	-2	25
O=c1c2[nH]c3ccc(F)cc3c2nc2n1CCCS2	16	29	32	18	41*	0	23
Cc1cc(S(=O)(=O)N2CCCc3ccccc32)ccc1-n1cnnn1	-18	2	10	-4	-12	-5	.
NS(=O)(=O)c1cc(C(=O)OCC(=O)Nc2ccc3c(c2)OCO3)ccc1Cl	1	5	-1	-5	-1	.	.
Oc1ccc(CCNc2c3ccccc3nc3ccccc23)cc1O	14	26	-1	-14	-16	-2	.
